Drawing on PubChem BioAssay (NCI), this text covers growth for nine compounds.

Each structure is given as a SMILES string. Compounds without any hit were thinned out: in the full panel of roughly 83,000, 20% have a hit.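 Values shown are percent growth following 48 h exposure of cells in 96-well plates to a single concentration of compound; below 10 was considered active.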 Values without a mark were called inactive.

The experiment relates to SK-OV-3 ovarian. The experiment in a line: NCI-60 one-dose screen, 48 h (100 = growth as untreated, 0 = no growth, -100 = all killed). To be noted: 10 µM unless noted.
With `COc1ccc(C(=NNS(=O)(=O)c2ccc(C)cc2)c2ccccc2)cc1OC`, the growth was 107%.

On to `CNC(=O)c1cc(Oc2ccc3c(c2)sc2nc(-c4ccc(N(C)C)cc4)cn23)ccn1`, for which the growth is 49.2%.

With `CN1CCN(Cc2ccc(/C=N/Nc3ccnc4cc(Cl)ccc34)cc2)CC1`, the growth was 107%. As to `O=C1Nc2ccccc2/C1=N\c1nnc(-c2ccccc2)o1`, the growth was 82.5%. Then `COc1ccc2c(c1)C=CC1(O2)Oc2ccc(OC)cc2C=C1C` (centres undefined), with 57.2%; and `Cn1cc(-c2nn3cc(-c4ccncc4)nc3s2)c2cc(Br)ccc21`, with 87.6%; and `C#Cc1nc(/C=C/CCCCCCC(=O)NO)cs1`, with 88.8%.

`CC[C@]12CC(C(=O)OC)=C3Nc4ccccc4[C@@]34CCN(C14)[C@@H]1c3cc4c(cc3O[C@@H]1[C@H]2O)NC1=C(C(=O)OC)C[C@@]2(CC)C3N(CC[C@@]143)C[C@H]1O[C@H]12` (some centres undefined): the growth was 27.9%. In the case of `O=C(CCCCCCN1CC(=O)N2[C@@H](C3CC3)c3[nH]c4ccccc4c3C[C@H]2C1=O)NO` it was 102%.
